Measurements published in the supplement of paper PMC10849652.
Targets with a hit are over-represented here; the source holds about 8,800 in all. About 0.5% of all pairs of compound and target were hits.

Assays:
Assay in all cases: log2 fold change, soluble protein after heating vs DMSO (PISA); higher = thermal stabilisation; K562 lysate, 10 uM; active = over 0.2 and 3.5 SD of the protein, either way, in both replicates (recomputed)
erlotinib = compound: C#Cc1cccc(Nc2ncnc3cc(OCCOC)c(OCCOC)cc23)c1 [erlotinib]
Summary of the method: (§1)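 Soluble protein was defined as the supernatant remaining after 21,000xg for 90 min, following pooling of heated aliquots and adjustment to 0.5% NP-40 at 4°C. Before that, crude K562 extract at 1 mg/mL protein in PBS pH 7.4 with 1 mM MgCl2 was treated with 10 μM compound for 30 min and heated for 3 min across 48°C-58°C. Quantification used TMTpro 16plex LC-MS/MS with channel sums equalised, and values are log-two fold changes in thermal stability relative to solvent controls from duplicates.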

[1] = compound: C/C(=N\NC(=O)C1=CC(=CC=C1)S(=O)(=O)N2CCOCC2)/C3=C(C=CC(=C3)Cl)O
Summary of the method: as §1

[2] = compound: C1=CC(=CC=C1C2=NC3=C(N2)C=C(C=C3)C(=O)N)OC4=CC=C(C=C4)Cl
Summary of the method: as §1

[3] = compound: C1=CC2=C(C=CC(=C2)/C=C\3/C(=O)NC(=NCC4=CC=CS4)S3)N=C1
Summary of the method: as §1

[4] = compound: C1=CC2=NC=CN=C2C=C1/C=C/3\C(=O)NC(=O)S3
Summary of the method: as §1

[5] = compound: C1=CC=C(C=C1)C2=NC(=C(N2)C3=CC=NC=C3)C4=CC(=C(C=C4)Cl)O
Summary of the method: as §1

[6] = compound: C1=CC=C2C(=C1)C3=NNC4=CC=CC(=C43)C2=O
Summary of the method: as §1

[7] = compound: C1CCN(C1)C(=O)NC2=CC=CC(=C2)NC3=NC=C(C(=N3)NCCC4=CN=CN4)Br
Summary of the method: as §1

[8] = compound: C1CN(CCC1(CC2=CC=C(C=C2)Cl)N)C3=NC=NC4=C3C=CN4
Summary of the method: as §1

IRAK-1-4 Inhibitor I = compound: C1COCCN1CCN2C3=CC=CC=C3N=C2NC(=O)C4=CC(=CC=C4)[N+](=O)[O-] [IRAK-1-4 Inhibitor I]
Summary of the method: as §1

Measured: log2 fold change

MOSPD2 (UniProt Q8NHP6)
inactive: erlotinib -0.049 | [1] 0.152 | [2] 0 | [3] 0.072 | [4] 0.027 | [5] -0.015 | [6] 0.157 | [7] -0.062 | [8] -0.023 | IRAK-1-4 Inhibitor I 0.057

MAD2L2 (UniProt Q9UI95)
Sequence of UniProt Q9UI95 (Q9UI95 whole entry, looked up): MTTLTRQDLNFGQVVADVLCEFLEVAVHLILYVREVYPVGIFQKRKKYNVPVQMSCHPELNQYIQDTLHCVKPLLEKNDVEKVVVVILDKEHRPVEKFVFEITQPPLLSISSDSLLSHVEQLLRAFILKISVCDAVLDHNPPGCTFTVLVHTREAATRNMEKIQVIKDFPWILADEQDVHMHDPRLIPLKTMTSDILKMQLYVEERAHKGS
inactive: erlotinib 0.173 | [1] 0.004 | [2] 0.209 | [3] -0.035 | [4] 0.035 | [5] -0.09 | [6] -0.101 | [7] 0.094 | [8] 0.102 | IRAK-1-4 Inhibitor I 0.004

MDM2 isoform 11 (UniProt Q00987)
inactive: erlotinib 0.108 | [1] -0.039 | [2] 0.037 | [3] -0.071 | [4] 0.021 | [5] 0.084 | [6] 0.04 | IRAK-1-4 Inhibitor I 0.151

MAP4K5 (UniProt Q9Y4K4)
inactive: erlotinib 0.032 | [1] -0.169 | [2] -0.025 | [3] -0.019 | [4] -0.002 | [5] 0.039 | [7] 0.089 | [8] -0.04 | IRAK-1-4 Inhibitor I -0.001

KIFC1 (UniProt Q9BW19)
inactive: erlotinib 0.003 | [1] 0.061 | [2] 0.011 | [3] -0.002 | [4] -0.048 | [5] 0.011 | [6] -0.012 | [7] -0.009 | [8] 0.025 | IRAK-1-4 Inhibitor I -0.023

LAP3 (UniProt P28838)
inactive: erlotinib -0.034 | [1] 0.08 | [2] 0.082 | [3] -0.022 | [4] 0.013 | [5] -0.026 | [6] -0.017 | [7] 0.027 | [8] 0.008 | IRAK-1-4 Inhibitor I 0.061

MAP4K4 isoform 3 (UniProt O95819)
inactive: erlotinib -0.003 | [1] -0.025 | [2] 0.099 | [3] 0.038 | [4] -0.027 | [5] -0.093 | [6] -0.077 | [7] 0.008 | [8] -0.011 | IRAK-1-4 Inhibitor I 0.059

MORC3 (UniProt Q14149)
inactive: erlotinib 0.02 | [1] -0.047 | [2] -0.005 | [3] 0.01 | [4] -0.025 | [5] 0.034 | [6] -0.033 | [7] -0.029 | [8] 0.002 | IRAK-1-4 Inhibitor I -0.011

MRPL35 (UniProt Q9NZE8)
inactive: erlotinib -0.005 | [1] -0.237 | [2] -0.025 | [4] 0.012 | [5] -0.011 | [6] -0.133 | IRAK-1-4 Inhibitor I -0.041
active: [3] 0.296

MAP4 (UniProt P27816)
Sequence of UniProt P27816 (P27816 whole entry, looked up): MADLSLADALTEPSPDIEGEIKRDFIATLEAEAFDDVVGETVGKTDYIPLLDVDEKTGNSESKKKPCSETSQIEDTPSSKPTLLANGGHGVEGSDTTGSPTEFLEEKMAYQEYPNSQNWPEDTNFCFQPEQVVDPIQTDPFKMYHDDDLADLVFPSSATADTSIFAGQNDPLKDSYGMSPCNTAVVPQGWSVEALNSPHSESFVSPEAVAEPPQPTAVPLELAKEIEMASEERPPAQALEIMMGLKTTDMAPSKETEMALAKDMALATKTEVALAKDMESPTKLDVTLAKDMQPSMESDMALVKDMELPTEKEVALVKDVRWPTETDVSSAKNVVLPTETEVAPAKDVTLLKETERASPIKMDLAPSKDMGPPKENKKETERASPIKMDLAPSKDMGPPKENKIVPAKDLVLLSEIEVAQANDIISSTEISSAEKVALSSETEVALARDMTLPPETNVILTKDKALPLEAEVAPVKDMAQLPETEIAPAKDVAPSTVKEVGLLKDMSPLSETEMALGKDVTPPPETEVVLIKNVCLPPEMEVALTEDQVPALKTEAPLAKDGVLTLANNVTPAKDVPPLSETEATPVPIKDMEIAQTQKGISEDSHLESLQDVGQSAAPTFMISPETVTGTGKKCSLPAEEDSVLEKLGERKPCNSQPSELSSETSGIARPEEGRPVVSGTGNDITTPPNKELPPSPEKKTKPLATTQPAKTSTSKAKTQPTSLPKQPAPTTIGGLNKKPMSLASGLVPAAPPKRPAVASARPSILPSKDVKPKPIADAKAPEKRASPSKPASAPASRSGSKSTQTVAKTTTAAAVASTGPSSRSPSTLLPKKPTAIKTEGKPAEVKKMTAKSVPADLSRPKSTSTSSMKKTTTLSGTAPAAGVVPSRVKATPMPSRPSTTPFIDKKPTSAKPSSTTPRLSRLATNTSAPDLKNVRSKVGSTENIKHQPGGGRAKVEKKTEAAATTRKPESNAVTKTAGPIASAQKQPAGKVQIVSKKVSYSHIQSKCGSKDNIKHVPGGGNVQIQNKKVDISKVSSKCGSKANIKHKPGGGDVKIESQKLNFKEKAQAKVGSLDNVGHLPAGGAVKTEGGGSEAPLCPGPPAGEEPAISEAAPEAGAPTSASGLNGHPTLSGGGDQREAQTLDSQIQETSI
inactive: erlotinib 0.001 | [1] -0.013 | [2] 0.031 | [3] -0.003 | [4] -0.001 | [5] 0.023 | [6] -0.002 | [7] -0.007 | [8] 0.003 | IRAK-1-4 Inhibitor I 0.024

KLHL12 isoform 2 (UniProt Q53G59)
inactive: erlotinib -0.051 | [1] 0.021 | [2] 0.004 | [3] 0.053 | [4] 0.165 | [5] -0.134 | [6] 0.04 | IRAK-1-4 Inhibitor I 0.046

MORF4L1 isoform 2 (UniProt Q9UBU8)
Sequence of UniProt Q9UBU8 (Q9UBU8 whole entry, looked up): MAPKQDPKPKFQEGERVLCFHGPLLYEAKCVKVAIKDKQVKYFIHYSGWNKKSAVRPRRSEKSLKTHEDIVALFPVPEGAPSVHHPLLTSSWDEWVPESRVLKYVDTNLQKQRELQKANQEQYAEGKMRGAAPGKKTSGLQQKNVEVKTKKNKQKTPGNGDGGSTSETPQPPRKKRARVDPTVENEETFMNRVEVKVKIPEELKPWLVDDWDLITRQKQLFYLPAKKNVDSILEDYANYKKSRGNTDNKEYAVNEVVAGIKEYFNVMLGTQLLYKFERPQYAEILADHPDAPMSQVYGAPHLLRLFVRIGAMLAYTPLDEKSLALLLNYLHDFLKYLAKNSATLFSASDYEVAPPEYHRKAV
inactive: erlotinib 0.028 | [1] 0.06 | [2] 0.046 | [3] -0.027 | [4] -0.032 | [5] -0.005 | [6] 0.017 | [7] -0.04 | [8] -0.01 | IRAK-1-4 Inhibitor I 0.013

MAPK1 (UniProt P28482)
inactive: erlotinib -0.021 | [1] -0.017 | [2] 0.001 | [3] 0.001 | [4] -0.016 | [5] -0.003 | [6] 0.065 | [7] 0.017 | [8] 0.009 | IRAK-1-4 Inhibitor I -0.009

MAPK14 isoform 2 (UniProt Q16539)
Sequence of UniProt Q16539 (Q16539 whole entry, looked up): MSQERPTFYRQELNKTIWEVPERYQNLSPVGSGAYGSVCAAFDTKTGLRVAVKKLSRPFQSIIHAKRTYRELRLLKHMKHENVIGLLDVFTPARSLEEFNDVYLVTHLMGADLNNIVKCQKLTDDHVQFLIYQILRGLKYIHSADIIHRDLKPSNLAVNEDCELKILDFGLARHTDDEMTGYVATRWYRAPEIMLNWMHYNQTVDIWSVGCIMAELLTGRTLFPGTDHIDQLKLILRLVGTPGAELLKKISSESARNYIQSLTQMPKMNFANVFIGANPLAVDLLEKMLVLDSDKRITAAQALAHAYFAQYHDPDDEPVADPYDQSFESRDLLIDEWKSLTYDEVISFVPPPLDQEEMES
inactive: erlotinib -0.004 | [1] 0.011 | [2] -0.049 | [3] 0.016 | [4] 0.017 | [5] 0.633 | [6] -0.045 | [7] -0.02 | [8] 0.059 | IRAK-1-4 Inhibitor I -0.015

MLH1 (UniProt P40692)
inactive: erlotinib 0.018 | [1] 0.021 | [2] -0.011 | [3] 0.012 | [4] -0.079 | [5] 0.025 | [6] -0.019 | [7] -0.037 | [8] 0.015 | IRAK-1-4 Inhibitor I -0.002

MAST2 (UniProt Q6P0Q8)
active: [4] -0.588
inactive: erlotinib 0.044 | [1] -0.054 | [2] 0.142 | [3] 0.003 | [5] -0.03 | [6] 0.099 | [7] 0.038 | [8] -0.046 | IRAK-1-4 Inhibitor I 0.073

MON2 isoform 5 (UniProt Q7Z3U7)
Sequence of UniProt Q7Z3U7 (Q7Z3U7 whole entry, looked up): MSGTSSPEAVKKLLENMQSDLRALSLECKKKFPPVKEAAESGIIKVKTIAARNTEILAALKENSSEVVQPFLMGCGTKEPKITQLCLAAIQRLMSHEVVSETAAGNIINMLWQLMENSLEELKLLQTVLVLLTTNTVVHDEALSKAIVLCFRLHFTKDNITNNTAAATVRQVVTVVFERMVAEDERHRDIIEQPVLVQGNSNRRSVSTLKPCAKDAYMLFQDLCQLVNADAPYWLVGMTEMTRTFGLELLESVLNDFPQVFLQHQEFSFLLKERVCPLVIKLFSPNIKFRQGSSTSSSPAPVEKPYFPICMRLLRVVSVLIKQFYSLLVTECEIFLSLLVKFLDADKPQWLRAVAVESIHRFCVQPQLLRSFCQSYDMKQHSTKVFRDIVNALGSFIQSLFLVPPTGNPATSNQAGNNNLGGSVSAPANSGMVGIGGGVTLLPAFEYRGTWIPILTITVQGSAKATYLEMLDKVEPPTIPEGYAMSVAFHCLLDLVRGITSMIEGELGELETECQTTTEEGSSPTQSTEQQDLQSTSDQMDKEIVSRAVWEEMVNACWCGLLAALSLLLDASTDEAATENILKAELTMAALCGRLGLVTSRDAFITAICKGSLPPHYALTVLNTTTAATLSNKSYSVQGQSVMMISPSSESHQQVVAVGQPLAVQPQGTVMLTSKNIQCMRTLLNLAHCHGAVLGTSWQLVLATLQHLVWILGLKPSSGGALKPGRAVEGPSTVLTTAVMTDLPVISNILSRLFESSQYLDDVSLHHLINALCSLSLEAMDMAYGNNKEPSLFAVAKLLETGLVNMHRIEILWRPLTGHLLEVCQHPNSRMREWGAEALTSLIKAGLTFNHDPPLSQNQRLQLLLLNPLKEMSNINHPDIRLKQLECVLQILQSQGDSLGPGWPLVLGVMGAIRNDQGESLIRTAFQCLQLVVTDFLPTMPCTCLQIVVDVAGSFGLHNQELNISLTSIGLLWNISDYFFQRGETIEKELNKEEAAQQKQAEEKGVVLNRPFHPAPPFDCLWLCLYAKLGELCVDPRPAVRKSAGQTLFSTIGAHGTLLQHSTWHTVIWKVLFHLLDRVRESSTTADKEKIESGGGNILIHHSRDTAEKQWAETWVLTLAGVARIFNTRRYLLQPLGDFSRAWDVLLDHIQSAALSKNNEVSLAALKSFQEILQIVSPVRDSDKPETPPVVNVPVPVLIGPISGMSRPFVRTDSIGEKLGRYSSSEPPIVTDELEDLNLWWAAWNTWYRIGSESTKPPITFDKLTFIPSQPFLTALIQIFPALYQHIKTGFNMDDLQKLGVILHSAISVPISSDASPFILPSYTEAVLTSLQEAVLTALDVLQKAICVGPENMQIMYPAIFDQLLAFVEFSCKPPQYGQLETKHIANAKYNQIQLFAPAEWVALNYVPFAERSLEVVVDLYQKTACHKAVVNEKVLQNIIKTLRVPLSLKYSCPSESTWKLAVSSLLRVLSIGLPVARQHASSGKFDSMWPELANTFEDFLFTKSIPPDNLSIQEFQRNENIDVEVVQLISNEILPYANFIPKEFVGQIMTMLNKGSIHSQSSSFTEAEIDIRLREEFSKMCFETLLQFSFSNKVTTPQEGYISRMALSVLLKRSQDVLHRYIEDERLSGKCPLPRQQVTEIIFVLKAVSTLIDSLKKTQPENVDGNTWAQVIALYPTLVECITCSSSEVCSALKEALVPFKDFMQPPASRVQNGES
inactive: erlotinib 0.031 | [1] -0.031 | [2] -0.018 | [3] 0.019 | [4] 0.001 | [5] -0.016 | [6] -0.021 | [7] 0.012 | [8] 0.04 | IRAK-1-4 Inhibitor I 0.009

MCMBP isoform 2 (UniProt Q9BTE3)
inactive: erlotinib 0.084 | [1] 0.027 | [2] 0.282 | [3] -0.168 | [4] -0.156 | [5] -0.051 | [6] -0.411 | [7] 0.024 | [8] 0.055 | IRAK-1-4 Inhibitor I -0.016

KSR1 (UniProt Q8IVT5)
inactive: erlotinib 0.011 | [1] -0.099 | [2] -0.038 | [3] 0.058 | [4] 0.022 | [5] 0.059 | [6] -0.078 | [7] 0.015 | [8] -0.037 | IRAK-1-4 Inhibitor I -0.008

LSG1 (UniProt Q9H089)
inactive: erlotinib 0.044 | [1] 0.036 | [2] -0.059 | [3] -0.136 | [4] -0.021 | [5] 0 | [6] -0.114 | [7] -0.031 | [8] 0.103 | IRAK-1-4 Inhibitor I -0.048

LIMS1 isoform 3 (UniProt P48059)
inactive: erlotinib -0.004 | [1] -0.034 | [2] 0.014 | [3] 0.009 | [4] -0.008 | [5] 0.004 | [6] 0.094 | [7] 0.003 | [8] -0.017 | IRAK-1-4 Inhibitor I -0.024

KIFC3 isoform 6 (UniProt Q9BVG8)
inactive: erlotinib 0.091 | [1] 0.069 | [2] 0.14 | [3] 0.004 | [4] 0.076 | [6] -0.077 | [7] -0.103 | [8] 0.158

LARS2 (UniProt Q15031)
active: [2] 0.549
inactive: erlotinib 0.027 | [1] 0.033 | [3] -0.012 | [4] -0.041 | [5] 0.014 | [6] 0.029 | [7] 0.03 | [8] 0.039 | IRAK-1-4 Inhibitor I -0.021

KIF14 (UniProt Q15058)
inactive: erlotinib 0.031 | [1] -0.06 | [2] 0.016 | [3] -0.04 | [4] -0.176 | [5] 0.01 | [6] -0.032 | [7] -0.002 | [8] 0.008 | IRAK-1-4 Inhibitor I -0.014

MAP4 (UniProt E7EVA0)
inactive: erlotinib 0.056 | [1] 0.01 | [2] 0.113 | [3] 0.045 | [4] -0.072 | [5] -0.004 | [6] -0.076 | [7] 0.071 | [8] 0.061 | IRAK-1-4 Inhibitor I 0.037

MRPL19 (UniProt P49406)
inactive: erlotinib 0.02 | [1] 0.079 | [2] -0.041 | [3] -0.003 | [4] -0.007 | [5] -0.032 | [6] -0.019 | [7] -0.014 | [8] 0.005 | IRAK-1-4 Inhibitor I 0

MECR (UniProt Q9BV79)
Sequence of UniProt Q9BV79 (Q9BV79 whole entry, looked up): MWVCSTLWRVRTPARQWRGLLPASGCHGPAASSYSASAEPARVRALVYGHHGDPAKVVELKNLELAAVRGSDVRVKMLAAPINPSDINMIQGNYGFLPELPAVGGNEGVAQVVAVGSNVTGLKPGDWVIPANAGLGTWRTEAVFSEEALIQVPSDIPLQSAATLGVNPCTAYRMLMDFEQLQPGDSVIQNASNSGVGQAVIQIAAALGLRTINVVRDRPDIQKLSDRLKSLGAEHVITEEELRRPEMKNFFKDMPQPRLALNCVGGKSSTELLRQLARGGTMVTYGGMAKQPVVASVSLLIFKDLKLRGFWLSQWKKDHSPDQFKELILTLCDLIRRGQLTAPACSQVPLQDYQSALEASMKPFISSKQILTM
inactive: erlotinib -0.019 | [1] 0.027 | [2] -0.005 | [3] -0.028 | [4] 0.012 | [5] -0.038 | [6] -0.035 | [7] -0.053 | [8] 0.079 | IRAK-1-4 Inhibitor I 0.025

MAP11 (UniProt Q8WVR3)
Sequence of UniProt Q8WVR3 (Q8WVR3 whole entry, looked up): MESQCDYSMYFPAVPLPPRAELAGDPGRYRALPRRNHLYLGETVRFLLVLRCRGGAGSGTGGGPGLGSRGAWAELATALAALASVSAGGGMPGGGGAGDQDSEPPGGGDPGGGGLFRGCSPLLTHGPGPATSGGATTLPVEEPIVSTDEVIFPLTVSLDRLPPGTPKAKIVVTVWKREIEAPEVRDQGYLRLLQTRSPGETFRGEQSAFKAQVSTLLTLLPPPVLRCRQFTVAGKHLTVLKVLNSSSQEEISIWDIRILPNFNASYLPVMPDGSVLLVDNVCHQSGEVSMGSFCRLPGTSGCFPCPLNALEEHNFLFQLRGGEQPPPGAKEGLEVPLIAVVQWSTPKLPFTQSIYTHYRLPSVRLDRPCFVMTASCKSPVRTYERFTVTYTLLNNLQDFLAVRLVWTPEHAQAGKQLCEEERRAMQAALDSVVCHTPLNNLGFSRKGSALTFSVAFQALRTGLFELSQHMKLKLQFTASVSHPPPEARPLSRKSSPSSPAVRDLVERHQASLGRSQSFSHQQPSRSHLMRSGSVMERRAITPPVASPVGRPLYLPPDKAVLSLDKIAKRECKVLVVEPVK
inactive: erlotinib 0.013 | [1] -0.018 | [2] -0.009 | [3] 0.006 | [4] 0.061 | [5] -0.004 | [6] 0.064 | [7] -0.135 | [8] 0.02 | IRAK-1-4 Inhibitor I -0.02

LYSMD3 (UniProt Q7Z3D4)
inactive: erlotinib -0.067 | [1] -0.051 | [2] 0.044 | [3] 0.069 | [4] 0.05 | [5] 0.007 | [6] -0.11 | [7] 0.037 | [8] 0 | IRAK-1-4 Inhibitor I -0.01

KIF2C (UniProt Q99661)
inactive: erlotinib 0.019 | [1] 0.033 | [2] -0.008 | [3] -0.01 | [4] -0.008 | [5] 0.002 | [6] -0.033 | [7] 0.015 | [8] -0.006 | IRAK-1-4 Inhibitor I -0.019
